Screens: PubChem, several laboratories
HSP90 refold inh = blocks HSP90-mediated luciferase refolding in reticulocyte lysate; Rabbit reticulocyte lysate, luciferase refolding luminescence, 3 h; inhibition, % at 5.6 µM; 0.91% of 290,000 active; AID 1789;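 active = inhibition above the screen-wide mean plus 3 SD, computed separately per campaign, cut at about 16% in these data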;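 note: 0% = DMSO wells and 100% = 60 µM geldanamycin wells; inhibitors lower the luminescence because luciferase stays unfolded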
MPTP block = permeability transition pore inhibition; isolated mouse mitochondria, Ca2+ swelling absorbance, 30 min; inhibition, % at 10 µM; 1.4% of 360,000 active; AID 602449;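 active = inhibition of 50% or more, scaled per plate between neutral and stimulator controls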;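 note: 0% = DMSO wells given calcium and 100% = 1 mM EGTA wells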
dFosB activator = enhances mouse delta FosB homodimer DNA binding | 0.99% of 340,000 active | P13346 | activation, % at 25 µM | purified delta FosB, TAMRA-CDK5 oligo fluorescence polarization; percent of positive-control signal above neutral wells | AID 493131;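 active = mean activation above about 17%, with every replicate also reaching it, limit read from the data, passing the limit was not always enough; inconclusive = only one of the two conditions met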
Target sequence (P13346 whole entry, looked up): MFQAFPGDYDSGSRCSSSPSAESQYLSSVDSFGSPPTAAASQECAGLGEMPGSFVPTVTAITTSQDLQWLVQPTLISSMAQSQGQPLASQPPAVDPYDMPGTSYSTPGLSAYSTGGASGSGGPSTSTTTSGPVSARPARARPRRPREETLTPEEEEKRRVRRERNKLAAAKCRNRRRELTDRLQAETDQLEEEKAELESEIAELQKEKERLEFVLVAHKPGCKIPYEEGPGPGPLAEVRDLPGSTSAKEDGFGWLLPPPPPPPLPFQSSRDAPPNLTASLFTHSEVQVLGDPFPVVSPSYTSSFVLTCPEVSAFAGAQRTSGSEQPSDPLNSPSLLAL
HSF-1 act = increases HSF-1 driven luciferase reporter signal | 1.7% of 300,000 active | AID 504408 | activation, % at 9 µM | NIH3T3-HGL HSF-1 luciferase reporter, MG132, 8 h; 100% = twice DMSO control signal;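 active = mean replicate activation of at least 50% with a set share of replicates each reaching 50%; inconclusive = only one of those two conditions met; inactive = mean below 50% and too few replicates reaching it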;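 note: 0% = median of the neutral control wells and 100% = twice that signal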
HSF1 inhib = HSF1 inhibition; NIH3T3-HGL HSE-luciferase, MG132-induced, luminescence 8 h; active compounds read low; activity change, negative = inhibition, % at 7.5 µM (by protocol); AID 2098; 0.77% of 300,000 active;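 active = more than half of replicate wells show activity change below -50%, luminescence cut by over half; inconclusive = some wells, but at most half, below -50%; inactive = no replicate well below -50%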;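 note: luciferase reports HSF-1 transcriptional activity via heat shock element; 0% = median of DMSO wells and -100% = zero luminescence signal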
Platelet DG rel = modulates dense granule release in human platelets. human platelet-rich plasma, SFLLRN dense granule ATP release, luminescence. inhibition, %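 (compounds screened at 7.5 µM in platelet-rich plasma)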. 0.22% of 300,000 active. AID 1663;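 active = mean replicate score, as percent of positive control, at or above 50; inconclusive = mean below 50 but at least one replicate at or above 50; inactive = mean and every replicate below 50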
Active calls of the source: *. In the library only some 4.9% were active in any assay of this set; here they are far more common.

For CC(=O)c1cccc(NC(=O)c2nc(-c3ccccc3)oc2C)c1 the results were HSP90 refold inh 0, MPTP block 5, dFosB activator -27, HSF-1 act 2, HSF1 inhib 8 and Platelet DG rel -4.
O=C(Nc1ccc(N2CCOCC2)c(S(=O)(=O)Nc2ccccc2Cl)c1)c1ccccc1 was read as MPTP block -2 and dFosB activator -16.
Cc1cccc(OCC(=O)Nc2ccc3c(c2)nc(CCN2CCCCC2)n3C)c1 was read as HSP90 refold inh -1, MPTP block 0, dFosB activator -1, HSF-1 act 84*, HSF1 inhib 84 and Platelet DG rel -2.
For O=C(/C=C/c1c(F)cccc1Cl)Nc1ccncc1 the results were HSP90 refold inh 2, MPTP block 2, dFosB activator -22, HSF-1 act 69*, HSF1 inhib 42 and Platelet DG rel -11.
CCCCN(c1ccccc1)c1ncnc(N)c1[N+](=O)[O-] was read as HSP90 refold inh -1, MPTP block 3, dFosB activator -5, HSF-1 act -56, HSF1 inhib -52* and Platelet DG rel 8.
`COc1ccc(C(=O)NC(=S)Nc2ccc(CN3CCCCC3)cc2)cc1Cl` gave HSP90 refold inh 2, MPTP block 0, dFosB activator -16, HSF-1 act 59*, HSF1 inhib 17 and Platelet DG rel 19.
COc1ccc(/C=C2/SC(=O)N(CCC(=O)Nc3ccc(S(=O)(=O)Nc4nccs4)cc3)C2=O)cc1 was read as HSP90 refold inh -2, MPTP block 5, dFosB activator inconclusive, HSF-1 act 18, HSF1 inhib 9 and Platelet DG rel -14.
For CCCCn1c(Cn2nc(C(=O)O)c3ccccc3c2=O)nc2cc(S(N)(=O)=O)ccc21 the results were HSP90 refold inh 1, MPTP block 1, dFosB activator -23, HSF-1 act 37, HSF1 inhib 0 and Platelet DG rel -8.
`CCc1ccc(C(C)(O)C(CN2CCOCC2)c2ccccc2)cc1` (stereo not given) gave HSP90 refold inh -1, MPTP block 0, dFosB activator -8, HSF-1 act -4, HSF1 inhib 12 and Platelet DG rel 0.
`Cc1cccc(C(=O)NC(C(=O)Nc2cccc(S(=O)(=O)N3CCCC3)c2)C(C)C)c1` (stereo not given) gave MPTP block -1 and dFosB activator 0.
CCSc1ccc(-c2cc(NC=O)c3ncc(-c4cccc(C(=O)NCCN(C)C)c4)n3c2)cc1 was read as MPTP block -3.
CC(C)(C)NC(=O)c1ccc2c3c(cccc13)CC2 was read as HSP90 refold inh -2, MPTP block 0, dFosB activator 1, HSF-1 act 101*, HSF1 inhib 48 and Platelet DG rel -12.
O=C(COC(=O)C1CSC2(c3ccc(F)cc3)CCC(=O)N12)NC(=O)NC1CCCC1 (stereo not given) was read as HSP90 refold inh 5, MPTP block -2, dFosB activator -8, HSF-1 act 57*, HSF1 inhib 20 and Platelet DG rel 2.
CCN(CC)S(=O)(=O)c1ccc2c(c1)c(=O)c(C(=O)NCc1ccco1)cn2C was read as HSP90 refold inh -1, MPTP block -1, dFosB activator -23, HSF-1 act -93, HSF1 inhib -90* and Platelet DG rel -3.
`Cc1ccsc1C(=O)Nc1ccc2c(c1)OCCO2` gave HSP90 refold inh 15, MPTP block -1, dFosB activator -2, HSF-1 act 51*, HSF1 inhib 12 and Platelet DG rel 25.
`COc1ccc(CCNC(=O)CSc2nc3cc(Cl)ccc3o2)cc1OC` gave HSP90 refold inh 5, MPTP block -2, dFosB activator 0, HSF-1 act 66*, HSF1 inhib 25 and Platelet DG rel 0.
For CC(=O)n1cc(/C=N/NC(=O)c2ccc(Cl)cc2)c2ccccc21 the results were HSP90 refold inh -2, MPTP block 0, dFosB activator 6, HSF-1 act 27, HSF1 inhib 15 and Platelet DG rel 0.
COc1cc(/C=N/N=C(N)N)ccc1OCc1ccccc1Cl was read as HSP90 refold inh -1, MPTP block -3, dFosB activator 24*, HSF-1 act 55*, HSF1 inhib 17 and Platelet DG rel -3.
`CCOC(=O)N=Nc1c2ccccc2c2nc3no[nH]c3nc12` gave HSP90 refold inh 6, MPTP block 0, dFosB activator -9, HSF-1 act -95, HSF1 inhib -95* and Platelet DG rel 0.
Screening O=C(c1ccco1)N1CCCN(Cc2cn[nH]c2-c2ccc(-c3ccccc3)cc2)CC1 returned HSP90 refold inh 8, MPTP block -1, dFosB activator -12, HSF-1 act 76*, HSF1 inhib 34 and Platelet DG rel -2.
`Cc1ccccc1N(C(=O)c1csnn1)C(C(=O)NC(C)(C)C)c1ccncc1` (stereo not given) gave HSP90 refold inh 0, MPTP block -1, dFosB activator -3, HSF-1 act 93*, HSF1 inhib 74 and Platelet DG rel 5.
COC(=O)c1cc(COc2ccc3c4c(c(=O)oc3c2)CCCC4)c(C)o1 was read as HSP90 refold inh 2, MPTP block 1, dFosB activator 3, HSF-1 act 1, HSF1 inhib -4 and Platelet DG rel -3.
Screening Cc1ccc(NC(=O)Cn2nc(-c3ccccc3)nc2-c2ccccc2)c(C)c1 returned HSP90 refold inh -4, MPTP block -1, dFosB activator 13, HSF-1 act -3, HSF1 inhib 1 and Platelet DG rel 29.
Screening CCOc1cc(/C=C2\C(=O)N(c3ccc(C(N)=O)cc3)N=C2C)ccc1OC(=O)c1cccs1 returned HSP90 refold inh 7, MPTP block -1, dFosB activator -18, HSF-1 act 19, HSF1 inhib 0 and Platelet DG rel 25.
For CC(C)CCN=CC1=C(O)CC(c2ccccc2)CC1=O (stereo not given) the results were HSP90 refold inh -3, MPTP block 0, dFosB activator 3, HSF-1 act 67*, HSF1 inhib 28 and Platelet DG rel -10.
`O=C(CCl)c1ccc2c(c1)CCN2C(=O)C1CC1` gave HSP90 refold inh 4, HSF-1 act 5, HSF1 inhib 1 and Platelet DG rel 2.
Cc1cccc(CNC(=O)Nc2nnc([C@H]3C[C@H](O)[C@@H](CO)O3)s2)c1 was read as MPTP block -1.
`COC(=O)c1ccc(COc2ccc3c(C)c(C)c(=O)oc3c2C)o1` gave HSP90 refold inh 3.
For COc1ccc(/C=N/Nc2cc(C)nc3ccc(Br)cc23)cc1 the results were HSP90 refold inh -2, MPTP block 21, dFosB activator 62*, HSF-1 act 59*, HSF1 inhib 7 and Platelet DG rel -12.
